The record followed here is PubChem BioAssay (NCI).

About 83,000 compounds went through this panel and 20% of them were active in at least one assay; those are over-represented in the sample as a whole.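 A percent growth of 40 corresponds to 60% growth inhibition; 0 means no net growth; -100 means all cells died. Active threshold: below 10.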 A number with no mark means an inactive call. Activity calls are given as the source filed them.

For the test, the system named is A549/ATCC NSCLC. Put plainly: NCI-60 one-dose screen, 48 h (100 = growth as untreated, 0 = no growth, -100 = all killed). The note with it: 10 µM unless noted. Here is the method: Growth inhibition of the A549/ATCC human Non-Small Cell Lung tumor cell line is measured as a screen for anti-cancer activity. Cells are grown in 96 well plates and exposed to the test compound for 48 hours. Compounds are tested at a single concentration, which is 10^-5 M for most compounds. The reported endpoint is percent growth (GI% or GIPRCNT), where numbers from 0 - 100% represent growth inhibition, and numbers from -100% - 0 represent cell death. For example, a value of 40 represents 60% growth inhibition. A value of 0 means no net growth occurred over the course of the experiment. A value of -40 indicates 40% of cells at the beginning of the experiment died by the end of the experiment. A value of -100 means all cells are dead at the end of the experiment.
NCI-60 Human Tumor Cell Lines Screen was performed using the standard one-dose NCI protocol, which is described in more detail at https://dtp.cancer.gov/discovery_development/nci-60/default.htm.
Compounds with GIPRCNT values below 10 were considered active. Activity score was based on GIPRCNT using the following formula: […]
Score is 0 for GIPRCNT values of 100 or above, 50 for GIPRCNT values of 0, and 100 for GIPRCNT values of -100.
`COc1ccccc1NC(=O)Nc1ccc(-c2nc3ccccc3o2)cc1`: the growth was 82.2%.
The same measure for `Cn1ccnc1C(=O)/C=C/c1ccc(C(=O)Nc2ccc(S(F)(F)(F)(F)F)cc2)cc1`: 31.5%; for `COc1cc(-c2cc(-c3ccc(Nc4nc(Nc5ccccc5)nc(Nc5ccc(Cl)cc5)n4)cc3)nc(N)n2)cc(OC)c1OC`: 79.3%; for `CCNCCNc1cc(-c2ccc(Cl)cc2)c(C#N)c2nc3ccccc3n12`: 6.12% (active).
Consider `CC(=[N-])N1CCC[C@@H](Nc2c3ccccc3nc3ccccc23)C1.[Cl][Pt].[NH-]CCC[NH-]`, for which the growth is 7.75% (active).
For `CCCCCOC(=O)c1ccc(NC(=O)CNCC(C)C)cc1` the value was 88.4%; for `CC(C)(C)Nc1c(-c2c3ccccc3cc3ccccc23)nc2ccccn12`, 49.4%; for `CCCCN(CCCC)CCCn1c(=O)c2sc3ncccc3c2n2nnc(-c3ccccc3)c12`, 102%.
Consider `CCNCCNc1cc(-c2ccc(C(F)(F)F)cc2)c(C#N)c2nc3cc(Cl)c(Cl)cc3n12`, for which the growth was -88.4% (active).
For `O=c1[nH]nc(-c2ccc(Cl)cc2)cc1Cc1ccccc1` the value was 42.1%.
The same measure for `CN1CCN(CCCOc2ccc3nc(Nc4cc(Cl)cc(Cl)c4)ccc3c2)CC1`: -81% (active); for `COc1ccc(/C=C2\C=C(c3ccccc3)N(CCc3ccccc3)C2=O)cc1OC`: 32.9%; for `N=C(N)c1ccc(-c2ccc(-c3ccc(Cl)cc3Cl)o2)nc1`: 6.38% (active).
The same measure for `O=[N+]([O-])c1ccc(-c2cc3c(Nc4ccc(OCc5cccc(Cl)c5)c(Cl)c4)ncnc3s2)cc1`: 29.4%.
As to `COc1ccc2c(c1)/C(=C\c1sc(=S)[nH]c1O)C(C(=O)O)=N2`, the growth is 99.8%.
For `Cc1nc(C)c(-c2nn3c(-c4cccc(F)c4)nnc3s2)s1` the value was 87%; for `COc1cc2c(=O)n(CCCn3ccnc3)c3c4cc5c(cc4ccc3c2cc1OC)OCO5`, 22%; for `COc1cc2c(cc1OC)-c1ccc3cc4c(cc3c1N(CCN1CCCC1)C2)OCO4`, 5.78% (active).
The same measure for `CN(C)S(=O)(=O)n1cnc([C@@H]2[C@@H]3C(=O)OC[C@@H]3C[C@]23N=CN(Cc2ccccc2)C3=O)c1`: 123%.
The same measure for `O=C(C[C@@]1(O)C(=O)Nc2c(Cl)ccc(Cl)c21)c1ccc(C2CC2)cc1`: 38.1%.
Turning to `CCCCS(=O)(=O)Oc1ccc(-c2nc(C)c(C(=O)OCC)s2)cc1C=O`, the growth was 101%.
For `CC(C)c1ccc(NC(=O)Cc2ccc(Nc3ncnc4cc(-c5cnn(CCN(C)C)c5)ccc34)cc2)cc1` the value was -35.7% [30 µM] (active); for `CSc1ncc(C)c(Nc2ccc(Cl)cc2)n1`, 96.4%; for `CS(=O)(=O)c1ccc(-c2nc3cc(Cl)ccc3n2CC(=O)N/N=C/c2ccc(Cl)cc2)cc1`, 68.5%.
Turning to `Cc1cc(=O)c2cc3nc(-c4cccnc4)oc3c(Br)c2o1`, the growth is 97.2%.
The same measure for `COc1ccc(C(=O)/C=C/C23c4ccccc4C(c4ccccc42)C2C(=O)NC(=O)C23)cc1` (stereo not given): 90.7%.
The same measure for `CCOC(=O)c1c(C)nc2c(c1N)/C(=C/c1cc(OC)c(OC)c(OC)c1)C(=O)N2c1ccc(OC)cc1`: 88.8%.
For `C=C1C(=O)O[C@H]2[C@H]1CC/C(COC(=O)/C=C\C(=O)NCc1ccc(Cn3c(=O)sn(-c4ccc(C#N)cc4)c3=O)cc1)=C\CC[C@@]1(C)O[C@@H]21` the value was -21.4% (active).
For `COc1ccc(N=c2nc3sc4cc(Cl)ccc4n3c(N)c2C#N)cc1`, the growth was 62.4%.
On to `COc1ccc(-c2cncnc2N)cc1OC`, for which the growth is 97.5%.
With `CNCCNc1nc2ccccc2c2c(=O)c3cc(F)ccc3oc12`, the growth is 50.8%.
For `C=C(C)[C@@H]1CC[C@@]2(C(=O)O)CC[C@]3(C)C(CCC4[C@@]5(C)CCC(OS(=O)(=O)c6ccccc6)C(C)(C)C5CC[C@]43C)C12` (stereo not given in full), the growth is 17.8%.
For `COc1ccc(C2CC(c3ccccc3)=NN2c2nc(C)c(C(C)=O)s2)cc1` (stereo not given), the growth was 98.7%.
As for `CCOC(=O)c1sc2ccc(NCc3nc[nH]c3C)cc2c1NC(=O)c1cc(OC)c(OC)c(OC)c1`, the growth was 101%.
The same measure for `COc1ccc(/C(C)=C(\c2ccc(Cl)cc2)c2ccc(OCCN3CCCCCC3)cc2)cc1F`: 55%; for `O=C(Nc1cccc2[nH]c(C(F)(F)F)nc12)c1cc(Cl)ccc1Cl`: 19.8%.
For `CC1(C)N=C(N)N=C(N)N1c1cccc(CN)c1` the value was 91%; for `CCCCC1COc2cccc3c(SCC(=O)N(C)c4cccc(Cl)c4)cc[n+]1c23` (stereo not given), 109%.
For `Cc1nc(Nc2ccc(N)cc2)c2ccccc2n1` the value was 103%.
Take `O=C(NCCOCCOCCNc1cccc2c1C(=O)N(C1CCCNC1=O)C2=O)c1cc2c(o1)C(=O)c1ccccc1C2=O` (stereo not given): the growth is -45.5% (active).
